# Source: PubChem BioAssay (Tox21)
# Several values for one entry are separate records, joined by “and”; a condition that tells them apart may be missing. Equal entries are not always repeated. Inconclusive results are not listed. Unmarked numbers belong to inactive results. Activity calls are given as the source filed them. Calls come from the whole dose curve; as a rule, active = well fitted cell-killing curve with a large enough effect in the repeat runs; inconclusive = weak or mixed curves, or effect the other way; inactive = no such curve, though single readings can be large or run the other way. Positions of bridges follow the written chain, without caps; N, C: chain ends. Non-standard residues stand in square brackets, D forms with d. Residues, ends and D or L forms follow the SMILES beside them. *: point of attachment. X1 = CC[C@@H](C)[C@@H](N)C1=N[C@H](C(=O)*)CS1; d(aIle) = CC[C@H](C)[C@@H](N)C(=O)O; dOrn = NCCC[C@@H](N)C(=O)O
# Experiment: qHTS assay for identifying genotoxic compounds that show differential cytotoxicity against isogenic chicken DT40 cell lines with known DNA damage response pathways - Rev3 mutant cell line (AID 743014); note: nearly all actives have a fitted effect of over 55% in size
# Conditions: chicken DT40 Rev3-/- viability, CellTiter-Glo, 40 h; series mostly up to 68.4 µM; activity, negative = cytotoxicity: at the top concentration
# % is set by controls: 0 for no effect and ±100 for the full control effect; potency is the fitted concentration of half-maximal effect.
Compound,"activity, negative = cytotoxicity [%]",Potency
CN1[C@@H](CC(=O)c2ccccc2)CCC[C@H]1C[C@H](O)c1ccccc1,-17.1,
CCN1CCCC1CNC(=O)c1cc(S(=O)(=O)CC)ccc1OC (stereo unspecified),,inactive
Cc1cc(N)c2ccccc2[n+]1CCCCCCCCCC[n+]1c(C)cc(N)c2ccccc21,,2.54 µM (active)
CC[C@@H](C)[C@H](N)C(=O)O,-5.67,
CCCCCCCCCCCCN1CCCC1=O,,30.6 µM (active)
CC1(C)C[C@@H]1C(=O)N/C(=C\CCCCSC[C@H](N)C(=O)O)C(=O)O,,inactive
CC12CCC(C[N+](C)(CCC[N+](C)(C)C)C1)C2(C)C (stereo unspecified),-19.6,
CC(C)(COP(=O)(O)OP(=O)(O)OC[C@H]1O[C@@H](n2cnc3c(N)ncnc32)[C@H](O)[C@@H]1OP(=O)(O)O)C(O)C(=O)NCCC(=O)NCCS (stereo partly specified),4.4,
O=C1c2ccccc2-c2n[nH]c3cccc1c23,,11.9 µM (active)
CO[C@H](C(=O)[C@@H](O)[C@@H](C)O)C1Cc2cc3cc(O[C@H]4C[C@@H](O[C@H]5C[C@@H](O)[C@H](O)[C@@H](C)O5)[C@@H](O)[C@@H](C)O4)c(C)c(O)c3c(O)c2C(=O)[C@H]1O[C@H]1C[C@@H](O[C@H]2C[C@@H](O[C@H]3C[C@](C)(O)[C@H](O)[C@@H](C)O3)[C@H](O)[C@@H](C)O2)[C@H](O)[C@@H](C)O1 (stereo partly specified),,84.1 nM (active) and 37.6 nM (active)
CCOC(=O)Cc1ccc(-c2ccccc2)cc1,3.73,
CC(=O)O[C@H]1C[C@@H]2CC[C@@H]3[C@H](CC[C@@]4(C)[C@H]3C[C@H]([N+]3(C)CCCCC3)[C@@H]4OC(C)=O)[C@@]2(C)C[C@@H]1[N+]1(C)CCCCC1,8.38,
O=C1c2c(O)cccc2[C@H]([C@@H]2O[C@H](CO)[C@@H](O)[C@H](O)[C@H]2O)c2cc(CO)cc(O)c21,,inactive
O=C(O)CCCC/C=C(\c1ccccc1)c1cccnc1,5.12,
CC[C@@H](C)[C@@H](N)C1=N[C@H](C(=O)N[C@@H](CC(C)C)C(=O)N[C@@H](CCC(=O)O)C(=O)N[C@@H](C(=O)N[C@@H]2CCCCNC(=O)[C@@H](CC(N)=O)NC(=O)[C@@H](CC(=O)O)NC(=O)[C@@H](Cc3cnc[nH]3)NC(=O)[C@@H](Cc3ccccc3)NC(=O)[C@@H]([C@H](C)CC)NC(=O)[C@@H](CCCN)NC2=O)[C@@H](C)CC)CS1 (X1-LE[d(aIle)][dK][dOrn][dI][dF][dH][dD][dN]; lactam 4-C),,inactive
NC(=S)NS(=O)(=O)c1ccc(N)cc1,-0.544,

Compound,"activity, negative = cytotoxicity [%]",Potency
CO[C@H]1C[C@@H]2CC[C@@H](C)[C@@](O)(O2)C(=O)C(=O)N2CCCC[C@H]2C(=O)O[C@H]([C@H](C)C[C@@H]2CC[C@@H](O)[C@H](OC)C2)CC(=O)[C@H](C)C=C(C)[C@@H](O)[C@@H](OC)C(=O)[C@H](C)C[C@H](C)/C=C/C=CC=C1C,,2.7 nM (active) and 2.4 nM (active)
CC(=O)[C@]1(O)Cc2c(O)c3c(c(O)c2[C@@H](O[C@H]2C[C@H](N)[C@H](O)[C@H](C)O2)C1)C(=O)c1ccccc1C3=O,,0.0211 µM (active)
O=C1[O][Bi][O]c2ccccc21,10.4,
N=C(N)n1cccn1,-6.08,
C=CC[N+]1([C@H]2C[C@H]3[C@@H]4CC[C@H]5C[C@H](O)[C@@H](N6CCOCC6)C[C@]5(C)[C@H]4CC[C@]3(C)[C@H]2OC(C)=O)CCCC1,15.5,
CCc1ncnc2cc(OC)c(OC)cc12,-13.7,
C=CC1=C(C(=O)O)N2C(=O)[C@@H](NC(=O)/C(=N\O)c3csc(N)n3)[C@H]2SC1 (stereo in doubt),-6.52,
CC(=O)N[C@@H](C=O)[C@H](O)[C@H](O)[C@@H](O)CO,,inactive
CNCC(=O)N[C@@H](CCCN=C(N)N)C(=O)N[C@H](C(=O)N[C@@H](Cc1ccc(O)cc1)C(=O)N[C@H](C(=O)N[C@@H](Cc1cnc[nH]1)C(=O)N1CCC[C@H]1C(=O)N[C@@H](C)C(=O)O)C(C)C)C(C)C,2.93,
CC(C)(S)C(=O)N[C@@H](CS)C(=O)O,,inactive
CCCCCCCC/C=C\CCCCCCCC(=O)N(CCO)CCO,,17.2 µM (active)
Oc1ccc(Cl)cc1C1CCCC1,,15.4 µM (active)
O=C(O)/C=C/C(=O)Nc1ccc(S(=O)(=O)Nc2nccs2)cc1,9.78,
N[C@@H](Cc1ccc(O)c(O)c1)C(=O)O,15.1,
CC(C)c1ccc2sc3ccccc3c(=O)c2c1,,54.5 µM (active)
